Assay results: PubChem BioAssay
Active and inactive are the calls of the source.

How the values were obtained:
[1] = small molecules captured by biotinylated probe aFSTL3 – biochemical, small-molecule microarray, fluorescence 635/667, stem cell growth factor project, primary screen (AID 1064); conditions: higher = more signal;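 note: measures binding of the biotinylated anti-FSTL3 antibody to printed compounds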
[2] = binders from COS7 lysate, DM2A8 probe, primary screen, torsin A project, cell lysate, small-molecule microarray, fluorescence 635/667 (AID 1065); conditions: higher = more signal, COS7 lysate expressing mutant human TOR1A
[3] = small molecules captured by biotinylated probe aFGF2 – biochemical, small-molecule microarray, fluorescence 635/667, stem cell growth factor project, primary screen (AID 1067); conditions: higher = more signal;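 note: measures binding of biotinylated aFGF2 protein to printed compounds on slides; z-score merges feature fluorescence and signal-to-noise across triplicate slides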
[4] = small molecules captured by biotinylated probe aFGF10 – biochemical, small-molecule microarray, fluorescence 635/667, stem cell growth factor project, primary screen (AID 1071); conditions: higher = more signal;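 note: score merges 667 nm spot intensity and signal to noise from triplicate slides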
[5] = target: Neurogenic locus notch homolog protein 2 (Homo sapiens) (UniProt Q04721); assay: small molecules binding Notch2 protein – biochemical, small-molecule microarray, 635 nm fluorescence, stem cell growth factors, primary screen (AID 1073); conditions: higher = more signal
[6] = target: Pro-neuregulin-1, membrane-bound isoform (Homo sapiens) (UniProt Q02297); assay: small molecules binding neuregulin-1 protein – biochemical, small-molecule microarray, fluorescence 635/667, psychiatric disease protein project, primary screen (AID 1075); conditions: NRG1 binding, 635 nm fluorescence, higher = more signal;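 note: score combines 667 nm spot fluorescence with signal to noise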
[7] = tested on: Neuregulin-1 EGF-like domain; assay: small molecules binding NRG1 EGF domain – biochemical, small-molecule microarray, 635 nm fluorescence, primary screen (AID 1081); conditions: higher = more signal;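 note: binding of the protein to compounds printed on small-molecule microarray slides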
[8] = FRG1 expression reporter modulators in myotubes – cell-based, C2C12 myotubes, firefly/Renilla luciferase, luminescence, FRG1 inhibition for FSHD, primary screen (AID 1084); conditions: FRG1 promoter luciferase, higher = more signal, called active from +8 up or from −8 down
[9] = small molecules captured by biotinylated probe aFST – biochemical, small-molecule microarray, fluorescence 635/667, stem cell growth factor project, primary screen (AID 1086); conditions: higher = more signal;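 note: score merges 667 nm fluorescence with signal-to-noise of each printed compound spot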
[10] = binders of probe aHhip on microarray, primary screen, stem cell growth factor project, biochemical, small-molecule microarray, fluorescence 635/667 (AID 1087); conditions: higher = more signal;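 note: score merges spot fluorescence at 667nm with spot signal to noise ratio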

Chain of Neurogenic locus notch homolog protein 2 (Homo sapiens) (Q04721 whole entry, looked up, canonical isoform): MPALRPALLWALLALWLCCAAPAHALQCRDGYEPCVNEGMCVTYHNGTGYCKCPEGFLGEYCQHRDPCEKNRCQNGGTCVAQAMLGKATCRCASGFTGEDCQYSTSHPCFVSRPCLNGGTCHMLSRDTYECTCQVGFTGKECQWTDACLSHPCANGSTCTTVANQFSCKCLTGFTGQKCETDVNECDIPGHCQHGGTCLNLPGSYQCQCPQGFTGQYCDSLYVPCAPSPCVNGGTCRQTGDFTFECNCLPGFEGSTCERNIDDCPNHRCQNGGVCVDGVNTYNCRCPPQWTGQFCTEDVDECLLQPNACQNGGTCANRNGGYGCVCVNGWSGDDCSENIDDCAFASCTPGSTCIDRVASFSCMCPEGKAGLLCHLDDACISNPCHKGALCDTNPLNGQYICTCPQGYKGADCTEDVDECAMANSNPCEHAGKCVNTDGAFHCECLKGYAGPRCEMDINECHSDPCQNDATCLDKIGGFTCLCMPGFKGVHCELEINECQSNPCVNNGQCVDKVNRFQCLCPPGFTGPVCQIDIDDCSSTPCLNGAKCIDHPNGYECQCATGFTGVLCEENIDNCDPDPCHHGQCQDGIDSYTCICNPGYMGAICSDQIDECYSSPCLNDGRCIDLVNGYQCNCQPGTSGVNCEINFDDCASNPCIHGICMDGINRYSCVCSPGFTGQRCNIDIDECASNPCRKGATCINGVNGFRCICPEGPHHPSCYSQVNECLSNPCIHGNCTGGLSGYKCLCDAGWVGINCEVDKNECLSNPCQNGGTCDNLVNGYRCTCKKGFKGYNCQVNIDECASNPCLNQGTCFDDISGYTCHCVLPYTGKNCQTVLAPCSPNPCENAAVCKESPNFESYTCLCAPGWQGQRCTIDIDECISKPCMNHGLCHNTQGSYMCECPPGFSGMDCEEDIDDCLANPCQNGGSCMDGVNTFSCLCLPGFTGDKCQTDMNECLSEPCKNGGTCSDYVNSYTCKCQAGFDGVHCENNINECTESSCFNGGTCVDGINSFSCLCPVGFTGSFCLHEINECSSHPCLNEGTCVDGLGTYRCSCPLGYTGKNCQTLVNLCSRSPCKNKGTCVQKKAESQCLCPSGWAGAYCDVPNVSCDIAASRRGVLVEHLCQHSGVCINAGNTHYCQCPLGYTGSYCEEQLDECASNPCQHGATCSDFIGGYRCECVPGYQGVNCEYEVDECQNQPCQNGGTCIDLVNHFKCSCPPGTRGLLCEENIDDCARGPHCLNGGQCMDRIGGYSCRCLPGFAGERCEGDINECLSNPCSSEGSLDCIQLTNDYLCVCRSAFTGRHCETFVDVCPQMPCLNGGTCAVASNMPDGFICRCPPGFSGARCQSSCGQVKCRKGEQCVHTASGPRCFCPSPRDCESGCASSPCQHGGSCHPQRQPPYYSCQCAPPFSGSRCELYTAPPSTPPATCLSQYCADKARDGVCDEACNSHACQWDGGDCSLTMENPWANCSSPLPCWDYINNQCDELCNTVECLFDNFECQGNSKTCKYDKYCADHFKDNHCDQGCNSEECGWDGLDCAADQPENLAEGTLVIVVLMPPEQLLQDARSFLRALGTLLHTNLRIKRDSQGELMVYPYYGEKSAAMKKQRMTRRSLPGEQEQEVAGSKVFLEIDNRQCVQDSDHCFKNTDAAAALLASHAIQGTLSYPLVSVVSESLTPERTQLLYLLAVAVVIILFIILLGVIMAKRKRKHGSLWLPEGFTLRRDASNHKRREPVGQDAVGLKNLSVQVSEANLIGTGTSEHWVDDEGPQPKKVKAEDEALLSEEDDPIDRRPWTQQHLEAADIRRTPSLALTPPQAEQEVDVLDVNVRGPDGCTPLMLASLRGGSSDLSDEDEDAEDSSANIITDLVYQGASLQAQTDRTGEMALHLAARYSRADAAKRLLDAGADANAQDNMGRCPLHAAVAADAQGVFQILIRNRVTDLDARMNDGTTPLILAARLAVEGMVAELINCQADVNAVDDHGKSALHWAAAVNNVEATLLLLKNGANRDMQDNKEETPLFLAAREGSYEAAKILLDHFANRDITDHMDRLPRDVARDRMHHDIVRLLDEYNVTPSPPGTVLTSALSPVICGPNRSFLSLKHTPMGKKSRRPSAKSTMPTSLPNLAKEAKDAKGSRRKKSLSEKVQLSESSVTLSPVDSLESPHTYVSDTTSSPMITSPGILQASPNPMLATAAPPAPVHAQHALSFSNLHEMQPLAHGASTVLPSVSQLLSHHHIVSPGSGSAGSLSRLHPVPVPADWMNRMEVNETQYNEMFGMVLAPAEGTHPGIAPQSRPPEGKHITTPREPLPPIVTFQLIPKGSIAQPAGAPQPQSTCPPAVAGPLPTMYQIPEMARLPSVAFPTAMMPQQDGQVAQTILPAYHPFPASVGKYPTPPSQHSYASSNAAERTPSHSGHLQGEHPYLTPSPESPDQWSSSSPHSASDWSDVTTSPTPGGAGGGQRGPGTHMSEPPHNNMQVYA
Chain of Pro-neuregulin-1, membrane-bound isoform (Homo sapiens) (Q02297 whole entry, looked up, the tested form may be a part, canonical isoform): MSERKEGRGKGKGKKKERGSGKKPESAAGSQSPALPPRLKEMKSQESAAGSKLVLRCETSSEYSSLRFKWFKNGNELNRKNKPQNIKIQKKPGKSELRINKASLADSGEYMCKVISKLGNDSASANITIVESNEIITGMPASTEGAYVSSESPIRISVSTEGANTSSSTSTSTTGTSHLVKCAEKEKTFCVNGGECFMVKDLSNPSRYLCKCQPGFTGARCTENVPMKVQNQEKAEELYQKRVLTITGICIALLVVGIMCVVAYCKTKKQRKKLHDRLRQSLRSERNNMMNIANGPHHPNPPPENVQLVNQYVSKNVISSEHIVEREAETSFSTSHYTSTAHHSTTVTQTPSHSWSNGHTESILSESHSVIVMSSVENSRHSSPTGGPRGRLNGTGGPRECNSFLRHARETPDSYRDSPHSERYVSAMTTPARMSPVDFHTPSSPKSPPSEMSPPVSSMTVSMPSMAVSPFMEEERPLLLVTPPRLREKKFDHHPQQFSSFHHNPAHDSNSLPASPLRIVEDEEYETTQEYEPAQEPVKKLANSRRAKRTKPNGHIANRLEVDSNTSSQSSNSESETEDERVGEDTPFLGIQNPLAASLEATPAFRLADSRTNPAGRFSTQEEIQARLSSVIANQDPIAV

Compound	composite z-score [1]	composite z-score [2]	composite z-score [3]	composite z-score [4]	composite z-score [5]	composite z-score [6]	composite z-score [7]	z-score [8]	composite z-score [9]	composite z-score [10]
C=C[C@@H](OC)[C@H](OC(=O)Nc1ccc(SC)cc1)c1ccc(OCCO)cc1	0.0275	0.363	0.0166	0.485	0.794	1.43	1.33	6.53 (inactive)	0.574	0.675
O=C1C[C@@](C(=O)NCC(F)(F)F)(c2ccc([N+](=O)[O-])cc2)[C@@H](c2ccc(CO)cc2)N1CC12CC3CC(CC(C3)C1)C2	0.213	0.244	0.134	1.15	1.19	0.812	1.32	-2.42 (inactive)	0.724	0.914
COCCOC(=O)N1C(=O)[C@@]2(c3cc(C#CCNC(N)=O)ccc31)[C@H](c1ccc(OCCO)cc1)N1[C@H](c3ccccc3)[C@H](c3ccccc3)OC(=O)[C@H]1[C@@H]2C(=O)NC[C@H](O)c1ccccc1	-0.0349	0.907	-0.0881	0.417	1.25	0.46	0.77	0.499 (inactive)	0.506	-0.215
COC(=O)[C@@]1(Cc2ccc(F)cc2)[C@H]2c3cc(C(=O)N4CCCC4)n(C)c3C[C@H]2CN1C(=O)c1ccccc1	1.18	0.155	0.404	0.779	1.69	2.15	1.34	-0.234 (inactive)	0.951	-0.0645
CN(C)C(=O)[C@@]1(Cc2ccccc2)COC(c2ccc(OCCCO)cc2)=N1	0.862	-0.111	0.0412	-0.055	-0.266	1.81	0.61	-0.698 (inactive)	-0.341	0.217
[N-]=[N+]=NCc1ccccc1C[C@]1(C(=O)N2CCOCC2)COC(c2ccc(OCCCO)cc2)=N1	0.518	0.456	0.083	0.973	0.626	1.02	1.24	-2.87 (inactive)	0.73	-0.0237
Cc1ccc([C@H]2C(C(=O)O)=C[C@@H](C(C)(C)C)N2S(=O)(=O)c2ccc(C)cc2)cc1	0.137	-0.0985	0.17	0.965	1.55	1.54	1.17	-2.04 (inactive)	0.734	0.235
COc1cc(CO)cc(I)c1O[C@H]1C=C(C(=O)NCCO)C[C@@H](NCC2CCCCC2)[C@@H]1O	-0.149	-0.422	-0.0506	0.542	0.481	0.579	0.652	-1.14 (inactive)	0.638	0.0505
C=CCNC(=O)[C@H]1[C@@H]2C(=O)O[C@@H](c3ccccc3)[C@@H](c3ccccc3)N2[C@@H](c2ccc(OCCO)cc2)[C@]12C(=O)N(C(=O)OCCOC)c1ccc(C#Cc3ccc(OC)cc3)cc12	0.0886	0.91	-0.0252	0.713	0.897	0.671	1.12	0.0138 (inactive)	0.111	-0.335
COCCOC(=O)N1C(=O)[C@@]2(c3ccccc31)[C@H](c1ccccc1OCCO)N1[C@H](c3ccccc3)[C@H](c3ccccc3)OC(=O)[C@H]1[C@@H]2C(N)=O	-0.299	0.692	-0.0015	0.725	1.23	0.133	1.3	-2.08 (inactive)	0.971	-0.0645
COCCOC(=O)N1C(=O)[C@@]2(c3cc(C#CCCO)ccc31)[C@H](C(N)=O)[C@H]1C(=O)O[C@H](c3ccccc3)[C@H](c3ccccc3)N1[C@@H]2c1ccc(OCCO)cc1	-0.0241	0.657	-0.0202	0.48	1.43	1.1	1.17	0.478 (inactive)	0.439	-0.0994
C=C(/C(=C/C[C@@H](OC(C)=O)c1ccc(OCCO)cc1)c1cc(C(=O)OC)ccc1OC)C(C)C	-0.247	0.239	-0.155	0.29	0.355	1.67	0.945	2.89 (inactive)	-0.034	0.0024
CCOC(=O)C1=C[C@@H](c2ccccc2)N(S(=O)(=O)c2ccc(C)cc2)[C@H]1c1ccccc1	0.119	-0.137	-0.0659	0.21	0.917	0.442	0.296	-0.401 (inactive)	0.171	-0.0994
CCCNC(=O)[C@@]1(C)c2ccccc2C(=O)N(Cc2ccccc2)[C@H]1c1ccc(CO)cc1	1.93	-0.685	0.12	1.32	-1.28	1.97	0.974	-1.98 (inactive)	0.476	0.106
COc1ccc([Si](C)(C)[C@H]2[C@H](CC(=O)N3CCC[C@H]3CO)O[C@@]3(C(=O)N(Cc4ccc(N5CCC5=O)cc4)c4ccccc43)[C@@H]2C)cc1	-0.589	0.429	-0.0276	0.299	0.549	0.454	1.1	-4.59 (inactive)	0.485	-0.215
C=C(COC)C(=O)CC[C@H](OC(=O)c1cccnc1)c1ccc(CO)o1	-0.403	-0.049	-0.124	0.842	0.574	0.57	1.12	0.292 (inactive)	0.34	-0.0994
Cc1ccccc1C(O)C1C=CC2C(=O)NC(=O)C2N1Nc1ccc(Cl)cc1Cl (stereo not given)	0.51	0.328	0.0342	0.5	1.48	1.73	1.04	0.0623 (inactive)	0.504	-0.283
C=CCNC(=O)[C@H]1[C@@H]2C(=O)O[C@@H](c3ccccc3)[C@@H](c3ccccc3)N2[C@@H](c2ccc(O)cc2)[C@]12C(=O)N(C(=O)OCCOC)c1ccc(C#CCC(C(=O)OC)C(=O)OC)cc12	-0.114	0.85	-0.0422	0.453	0.719	0.225	1.21	0.172 (inactive)	0.376	-0.162
COc1ccc([Si](C)(C)[C@@H]2[C@@H](CCn3cc([C@H](O)c4ccccc4)nn3)O[C@]3(C(=O)N(c4ccccc4)c4ccccc43)[C@H]2C)cc1	-0.162	0.297	-0.0824	0.211	0.0701	0.336	0.75	-0.587 (inactive)	-0.0029	-0.122
[N-]=[N+]=NCc1ccccc1[C@@H]1OC(c2ccc(OCCCO)cc2)=N[C@]1(Cc1ccccc1N=[N+]=[N-])C(=O)NCCN1CCOCC1	-0.0579	0.909	0.088	0.828	1.56	1.19	1.25	0.982 (inactive)	1.11	-0.213
COc1ccc([Si](C)(C)[C@H]2[C@H](CCO)O[C@@]3(C(=O)N(Cc4ccc(N5C(=O)c6ccccc6Oc6ccccc65)cc4)c4ccccc43)[C@@H]2C)cc1	0.603	-0.352	-0.081	0.251	-0.389	0.0473	0.644	-3.69 (inactive)	-0.601	-0.284
CCOC(=O)C[C@H]1[C@H](OC(=O)c2ccccc2-c2ccccc2)[C@@H](NC(=O)c2ccccc2)c2cc(OCCCO)ccc2N1C(=O)c1ccccc1	-0.304	0.0919	-0.0885	0.585	0.494	0.127	0.0357	0.0899 (inactive)	0.0801	0.0274
